Source: PMC13494018
A number with no mark means an inactive call. How the calls were made is not given here.

B1: design_603_0b98da89-d791-4423-9b2d-fd1b7292da18_1163_dldesign_0_cycle1_af2pred (protein)
chain: MEALKEIKELMKKAEEEAKKLAKSMGVEGAKEGLKVAEKYFSSIFDIAIEKLTPEEAKEALDIANKAAKEIKDYIDKAIAEK
B2: design_602_0a1f3d3d-7d26-454b-9b34-ebe8ef9bc7d4_2169_dldesign_0_cycle1_af2pred (protein)
chain: SAFEILKVIEEKAKEVYEITKEENPKIAKKIAAAAYTAGVALGAGDEEEAKKVIEKGKALADKEGAEKGKKALEEAVEEVKKKAKE
B3: design_603_0b98da89-d791-4423-9b2d-fd1b7292da18_227_dldesign_0_cycle1_af2pred (protein)
chain: DKLKEKAEKLKKEVEEEMKKMKKLVKEGKEEEAKAEAKKTKEIAEKAEKAGEEAIEKGDEESKKAGRDALATAERAKQAAKAVIK
B4: design_603_0b98da89-d791-4423-9b2d-fd1b7292da18_573_dldesign_0_cycle1_af2pred (protein)
chain: EELLKGAEEIKKKAEEVVKEIKKINPKLGEEAEKELKEAEKEGKKETPAVYIQKMQEALTYAKSLLIKAKKE
B5: design_603_0b98da89-d791-4423-9b2d-fd1b7292da18_754_dldesign_0_cycle1_af2pred (protein)
chain: NDEEAKQKLAEAAAKLHEAAALAEYEGDEELAKKAREAAKELKAAAADPSLTAEEKAKLAEEAKKKAEEIIKKVEEK
B6: design_602_0a1f3d3d-7d26-454b-9b34-ebe8ef9bc7d4_1719_dldesign_0_cycle1_af2pred (protein)
chain: GLAEEYKKKAEEAEEKAFNSKNVEAAYYYLKASQYYNAAAIYTKKGEEYLEKAKESYEKGKEYEKKGEEIEKK
B7: design_603_0b98da89-d791-4423-9b2d-fd1b7292da18_1132_dldesign_0_cycle1_af2pred (protein)
chain: EEEASKKAREDADKISKEQKKIKENAKAAKAGTPEEAKAKYEEAKKAAEEIKKIDPDLGTFVLNNIKKWYA
B8: design_602_0a1f3d3d-7d26-454b-9b34-ebe8ef9bc7d4_1707_dldesign_0_cycle1_af2pred (protein)
chain: AAAAEAFGKELAAMLDEAYDKSTEDLEKAKEVLAKLKAKAEAAPAEVAEYAKKALKTAKSIEDSIEIEEKLKK
B9: design_603_0b98da89-d791-4423-9b2d-fd1b7292da18_996_dldesign_0_cycle1_af2pred (protein)
chain: SAAEERRKKGLELAEKRYAELEKLAKETEELNPELGKEAKKEAEEAKKYYEKAAEAPDSEVIDYVAKANEKRIKAEKLYKKAK
B10: design_602_0a1f3d3d-7d26-454b-9b34-ebe8ef9bc7d4_1947_dldesign_0_cycle1_af2pred (protein)
chain: ATEEEVKAAVRETIKAAKKYVEAGGDAKEAAEIAHKAQEAKAEGIASGKLDEAYAKVKKLAEEAKAKAEEVEK
B11: design_603_0b98da89-d791-4423-9b2d-fd1b7292da18_403_dldesign_0_cycle1_af2pred (protein)
chain: AAAAEERAAGLAGRARVLEKSGLRLAKLNPEQGELLAEFLREEAEADPIGAPHFRAAADRLLAEVRKYKE
B12: design_603_0b98da89-d791-4423-9b2d-fd1b7292da18_594_dldesign_0_cycle1_af2pred (protein)
chain: SMEEEAKKKLEEVKKEAEKVKKEAEKALKEAKATDKAKGLAAMAKVAAKAHEVRAEGDYYGKYDPEAAKIGKEVMEYVRAKAKEIEA
B13: design_603_0b98da89-d791-4423-9b2d-fd1b7292da18_10_dldesign_0_cycle1_af2pred (protein)
chain: EKEKEELRKELLEKYEEVKKAVEEALKNASNPEVQAELAKVVHEFQELAAEVGAKYPEIAEEAKKLRKEAIEEAKKAVEKSK
B14: design_603_0b98da89-d791-4423-9b2d-fd1b7292da18_39_dldesign_0_cycle1_af2pred (protein)
chain: EETFKKAVEELLKIAKEVYKKDPKAGSAAAGEIYRGKAEYEATGNLEVGVEELQKAAEIIKKADKELGEKAKKIVEEAKKK
B15: design_603_0b98da89-d791-4423-9b2d-fd1b7292da18_215_dldesign_0_cycle1_af2pred (protein)
chain: MTEEEERALVRGAYRAAVEAAKDPANAADYLAKSKALADELIAKGSKKAIASAAFKLEGVAEAAAKDPATAEVAKAANATAKRLNAAL
B16: design_603_0b98da89-d791-4423-9b2d-fd1b7292da18_1193_dldesign_0_cycle1_af2pred (protein)
chain: GEEEKLKELIKKTEELAEGTEKLAKKVSEKYPEFEEELKKAAEEAKKAAEEAKKNPEKAPEQYKKVNEKNFEVQQLRAEGKYKS
B17: design_603_0b98da89-d791-4423-9b2d-fd1b7292da18_768_dldesign_0_cycle1_af2pred (protein)
chain: KAFQAYNSSKALADNNVAVAKKLAEKGKLEEAEKAAKEGLERLKARAERLKGDPEAYKAAMKALEEYEKRAKEVVEEGKKAK
B18: design_603_0b98da89-d791-4423-9b2d-fd1b7292da18_519_dldesign_0_cycle1_af2pred (protein)
chain: AAAQEEARKAAERAAKIMRRRGERTGDLEKAEEAAKRVAAALAEGRAAGSAAMAEALEEFAELEYEKRKEEKKKKEEALE
B19: design_602_0a1f3d3d-7d26-454b-9b34-ebe8ef9bc7d4_1736_dldesign_0_cycle1_af2pred (protein)
chain: DLKEKVEKAEKILKKRKEKLEKAKEKGPKEAKKEAALAKEQMENLIEALKKILEEAKDDPETKAKAEKVIEEAKKLKEEAEKLEKE
B20: design_602_0a1f3d3d-7d26-454b-9b34-ebe8ef9bc7d4_1646_dldesign_0_cycle1_af2pred (protein)
chain: SEFKKKAKLISEAELLINRMAALSPEAAAGAKAILKLAEGGKQEEAEKKIKEIKAASPEEATKLAIEVGKKVAAE
B21: design_603_0b98da89-d791-4423-9b2d-fd1b7292da18_614_dldesign_0_cycle1_af2pred (protein)
chain: DEYVKKAKEAIKKAKEYVEEAKKYAEKGDIENAIKSVQKAQEEISAAYFYADQALKLDPEKGKKLKEEAEKVKEELEKVKEYIKAK
B22: design_602_0a1f3d3d-7d26-454b-9b34-ebe8ef9bc7d4_1428_dldesign_0_cycle1_af2pred (protein)
chain: EEEEKKKKEYVEKIKKALKEVKEAGKKGTEEQKKLAAETADKLYELKAIAEFSNAEEAEKYAEKAEKLAKETLKKIKK
B23: design_603_0b98da89-d791-4423-9b2d-fd1b7292da18_78_dldesign_0_cycle1_af2pred (protein)
chain: MSENVKFASELIRKVVKEAKKIGKEKGASEEAKKKAIEEVAKAIDKISEAAQKGDKEKAKAIAEEAIKKIKKILEEGA
B24: design_602_0a1f3d3d-7d26-454b-9b34-ebe8ef9bc7d4_1801_dldesign_0_cycle1_af2pred (protein)
chain: GKLVEEAKKALEEAKALAAKNPELAKMAEAALERFEKSLRAGLAAADGLASTAAKLGAEDPENAKLAELAGKAAELLFEAI
B25: design_603_0b98da89-d791-4423-9b2d-fd1b7292da18_202_dldesign_0_cycle1_af2pred (protein)
chain: GSATVDALEKALDAREELLRLAKELPPERAELAEKLRAAAEELRETIRRAQKLSPEEGAALITAAAEKARALAKEVKAA
B26: design_603_0b98da89-d791-4423-9b2d-fd1b7292da18_386_dldesign_0_cycle1_af2pred (protein)
chain: EKEEIIKRAKEAAERMKELAKKDPKYAEDAKKGKEVAEKAIEKAKESDKSLASAEALAESLELAVEYLEKKLKE
B27: design_603_0b98da89-d791-4423-9b2d-fd1b7292da18_572_dldesign_0_cycle1_af2pred (protein)
chain: SEKEEYLKKAKEEMEKLKAEILELMKKGNEYLPEASKLMAEMREIGAEAAFYVGPEADELRKKIMGEVLEAAKKYSG
B28: design_603_0b98da89-d791-4423-9b2d-fd1b7292da18_1094_dldesign_0_cycle1_af2pred (protein)
chain: GKEEAEKKLKEAKEKVEEMEKKAKEIEENAKELSAEEIEKIAEEMRKEGEEAIKKAEEADPEKGKEIRKKASEAVHKIREAIAEAKA
B29: design_603_0b98da89-d791-4423-9b2d-fd1b7292da18_74_dldesign_0_cycle1_af2pred (protein)
chain: KEKVKKLEEEAIKALKELSKYRDNPEKAAEYAEKLYEKAFEMGIPLSIASRAAKLAKEGEEGAKEGVKLIKEEAKKVIEE
B30: design_602_0a1f3d3d-7d26-454b-9b34-ebe8ef9bc7d4_1422_dldesign_0_cycle1_af2pred (protein)
chain: DAFLKEAEKLKKKLTEELKKLKEEAKKLTPEVQKKVLEEVKEAEEALKKALELAKKGDKKEAGKAAQEALEKLAEARWLVNKAK
B31: design_602_0a1f3d3d-7d26-454b-9b34-ebe8ef9bc7d4_1819_dldesign_0_cycle1_af2pred (protein)
chain: GSAIMDAQAKAVEIRTEAEKLAKEYKDLPTAKDFKKAAEIAREALKNGEEAIELSKKAEELLEKAKKKLKEELEKK
B32: design_602_0a1f3d3d-7d26-454b-9b34-ebe8ef9bc7d4_1902_dldesign_0_cycle1_af2pred (protein)
chain: DEKKKNLLRAAALTLEEAIEALDTDKNWGAALARSAARYAEEAGDEETAAIAREAAELAAAGGPEVAPEAKALLKEAAERLKKKI
B33: design_603_0b98da89-d791-4423-9b2d-fd1b7292da18_819_dldesign_0_cycle1_af2pred (protein)
chain: SAKEKASAALRAVATAAARDAKKRFPKIDKETANEFQKARMYAADPNEVAKGIEHLKAAAAKLGEIGKEYIAAADKVAALL
B34: design_603_0b98da89-d791-4423-9b2d-fd1b7292da18_1249_dldesign_0_cycle1_af2pred (protein)
chain: AEASKQAAKEIAATVRKLGEKVPEAAPLAEEAAKAVEAAAGEAPEKIAAVAIAALKEIGEKVPEATSLANEARAEARGIAHEAKK
B35: design_603_0b98da89-d791-4423-9b2d-fd1b7292da18_1135_dldesign_0_cycle1_af2pred (protein)
chain: SEELKELAKAVLEEFSKKVHELYELAAEKDKETSKKIKELAKKAAEYGKKAVEDYLKGEKKEEGEKYKKEAEKYFEEAKKLAE
B36: design_602_0a1f3d3d-7d26-454b-9b34-ebe8ef9bc7d4_1768_dldesign_0_cycle1_af2pred (protein)
chain: EEKERAKKFGEGYGEAQLDLAESAMKKATKPEEVKKAAETAAERARKRAKEGTPEEAEELLKAAEKIEKLGKEYLAKL
B37: design_603_0b98da89-d791-4423-9b2d-fd1b7292da18_450_dldesign_0_cycle1_af2pred (protein)
chain: MKKEEELKAKYKKAKELVEEKYKRAKEVVKNGTVEQGLAAAESLLEFGKHAGKSLEKAGDKEGGKEVKELAEKYYKELKEEAEKKA
B38: design_602_0a1f3d3d-7d26-454b-9b34-ebe8ef9bc7d4_1603_dldesign_0_cycle1_af2pred (protein)
chain: KNTLEKAAEAIQAYREEATAYAKEISKKEGKEAGEKAYEEFKKKVKELIALAKADPEAGLKEATKLLEELKAK

Target: VTCN1, Q7Z7D3
Sequence (Q7Z7D3 whole entry): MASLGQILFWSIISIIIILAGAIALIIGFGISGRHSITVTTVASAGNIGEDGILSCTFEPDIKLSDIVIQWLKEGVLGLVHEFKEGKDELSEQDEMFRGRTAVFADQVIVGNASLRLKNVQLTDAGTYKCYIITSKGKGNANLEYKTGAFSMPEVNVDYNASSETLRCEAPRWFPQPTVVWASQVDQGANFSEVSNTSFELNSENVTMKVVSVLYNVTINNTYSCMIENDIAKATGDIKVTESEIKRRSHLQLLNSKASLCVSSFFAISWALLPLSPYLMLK

Binder | binding in a display sort
B1 | not found
B2 | not found
B3 | not found
B4 | not found
B5 | not found
B6 | not found
B7 | not found
B8 | not found
B9 | not found
B10 | not found
B11 | not found
B12 | not found
B13 | not found
B14 | not found
B15 | not found
B16 | not found
B17 | not found
B18 | not found
B19 | not found

Binder | binding in a display sort
B20 | not found
B21 | not found
B22 | not found
B23 | not found
B24 | not found
B25 | not found
B26 | not found
B27 | not found
B28 | not found
B29 | not found
B30 | not found
B31 | not found
B32 | not found
B33 | not found
B34 | not found
B35 | not found
B36 | not found
B37 | not found
B38 | not found
